Assay results published in PubChem BioAssay AID1486 (The Scripps Research Institute Molecular Screening Center, 2009).
The campaign covered roughly 220,000 compounds. About 2,400 (1.1%) were called active.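 The calls were made as follows: active = inhibition above a per-campaign cutoff, the mean inhibition of all tested compounds plus 3 SD (cut at about 27% in these data); inactive = the rest.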 For the sample, actives were picked, then their nearest neighbours and some compounds at random.

experiment: growth loss in parental Ba/F3 cells – cell-based, murine pro-B, CellTiter-Glo luminescence, counter-screen for JAK2V617F inhibitor project (AID 1486); settings: Ba/F3 parental viability, CellTiter-Glo ATP luminescence; at 5.6 µM; active compounds read high;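 also: 0% = DMSO wells and 100% = JAK Inhibitor I control wells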

SMILES	inhibition
Cc1ccc(OCC(=O)N/N=C/c2ccncc2)cc1	-0.78% (inactive)
Cc1ccc(C)c2[nH]c(=O)c(CCNC(=O)c3cccs3)cc12	6.4% (inactive)
CC(C)C(C)(C#N)NC(=O)CSc1nncn1-c1ccccc1 (stereo not drawn)	6.72% (inactive)
CC1=C/C(=N\OS(=O)(=O)c2ccccc2)C=CC1=O	32.1% (active)
COc1ccc(CCNS(=O)(=O)c2ccc(C(=O)NCc3ccco3)cc2)cc1OC	3.88% (inactive)
CCc1ccc(NC(=O)N2CCN(c3ccccc3)CC2)cc1	1.4% (inactive)
COc1ccc(-n2nnnc2SCC(=O)NCc2cccs2)cc1	7.65% (inactive)
CC1=CC(C)(C)NC(=S)N1NC(=O)c1ccccc1Cl	-3.65% (inactive)
Cc1ccc2c(c1)C(O)(CC(=O)c1cccc(-n3cccc3)c1)C(=O)N2 (stereo not drawn)	9.56% (inactive)
O=C(Nc1cccc(S(=O)(=O)NC2=NCCC2)c1)C1CCCCC1	-1.01% (inactive)
COc1ccc(OCCC(=O)c2ccc(OC)cc2)cc1	-3.65% (inactive)
CCCCN(C)c1ccc([N+](=O)[O-])cc1	8.6% (inactive)
Nc1scc[n+]1Cc1cccc2cccnc12	-7.17% (inactive)
NC1=NC2(CCCCC2)N(c2ccc(F)cc2F)C(N)=N1	5.17% (inactive)
Cc1cc(C)nc(S/C=C/C(=O)c2ccccc2)n1	6.81% (inactive)
CC(=O)Nc1nc(N(C)C)nc(N(C)C)n1	2.27% (inactive)
Oc1ccc2ccccc2c1N=Nc1nccs1	101% (active)
Nc1ccc(Oc2ccc(Cl)cc2)cc1	9.91% (inactive)
c1ccc(Cc2cc[n+](Cc3ccccc3)cc2)cc1	71.7% (active)
CCOc1ccccc1C(=O)NCc1ccco1	4.63% (inactive)
CC1=NOC(=O)/C1=C\c1ccccc1	-2.02% (inactive)
COc1ccc(Cl)cc1CSc1ncn[nH]1	-3.75% (inactive)
CCOc1ccc(-c2n[nH]c(C)c2-c2ccccn2)c(O)c1	5.9% (inactive)
Cc1ccc(CNC(=O)CCNC(=O)Cn2ccc3ccccc3c2=O)cc1	8.67% (inactive)

SMILES	inhibition
CCCc1nnc(SCC(=O)N2C(C)CCCC2C)n1CC (stereo not drawn)	2.43% (inactive)
CC(=O)Nc1ccc(/C=N/Nc2ccc(C(=O)c3c(C)cc4ccccn34)cc2[N+](=O)[O-])cc1	-11.2% (inactive)
COC(=O)C(NC(=O)c1ccc(OC)cc1)(Nc1ncc(S(=O)(=O)c2ccc([N+](=O)[O-])cc2)s1)C(F)(F)F (stereo not drawn)	-1.49% (inactive)
COCc1cc(=O)oc2cc(NS(=O)(=O)c3ccc(C)cc3)ccc12	-1.36% (inactive)
Cc1cc(C(=O)CSc2nc(N)cc(=O)[nH]2)c(C)n1CCc1ccc(Cl)cc1	6.39% (inactive)
CCOC(=O)C1=C(c2ccc(OC)cc2)C(=O)c2ccccc2C1=O	29.1% (active)
COc1cc2c(cc1O)[C@H](Cc1ccc(Oc3cc(C[C@@H]4NCCc5cc(OC)c(O)cc54)ccc3O)cc1)NCC2	5.61% (inactive)
COc1ccc(OCC(=O)NNC(=O)c2cccc(C)c2)cc1	1.18% (inactive)
Cc1cc(C(=O)CSc2nc(N)cc(=O)[nH]2)c(C)n1Cc1ccco1	33.8% (active)
COc1cccc(-n2c(SCC(=O)c3c[nH]c4ccccc34)nc3ccccc3c2=O)c1	3.88% (inactive)
CC1=C/C(=N\S(=O)(=O)c2ccccc2)C(C(C)C)=CC1=O	5.54% (inactive)
CCOC(=O)N1CCN(S(=O)(=O)c2ccc(C(=O)Nc3ccc(F)cc3F)cc2)CC1	53.5% (active)
COC(=O)Nc1ccc(S(=O)(=O)N2CCN(CCN3C(=O)C4C5C=CC(C5)C4C3=O)CC2)cc1 (stereo not drawn)	5.02% (inactive)
O=C(C1CCCO1)N1CCN(C(=S)Nc2cccc(Cl)c2)CC1 (stereo not drawn)	9.12% (inactive)
Nc1nc(Sc2ncccc2[N+](=O)[O-])n[nH]1	-0.31% (inactive)
Cc1nc(/N=C(\N)NC(=O)NC2CCCCC2)nc2ccccc12	4.49% (inactive)
Cc1ccc(N/N=C2\COC(C)(C)CC2=O)cc1	-2.17% (inactive)
CCN(CC)CCCN=Cc1c(O)n(-c2ccc(C)cc2)c(=O)c2ccccc12	1.41% (inactive)
C[n+]1ccc(/C=C/c2c[nH]c3ccccc23)cc1	75.7% (active)
CN(NC(=O)c1ccccc1F)c1nc(C(F)(F)F)nc2ccccc12	73.9% (active)
COc1ccccc1C(=O)Nc1nc2nc(-c3ccccc3)cc(=O)n2[nH]1	2.81% (inactive)
S=c1ccc2ccccc2[nH]1	2.2% (inactive)
O=C(O)c1ccn(COc2ccc(Br)cc2)n1	6.73% (inactive)
O=S(=O)(c1ccc(Br)cc1)n1ccc2ccccc21	36.7% (active)

SMILES	inhibition
C/C(=N\NC(=O)c1cccnc1)c1ccc(-n2ccnc2)cc1	-0.08% (inactive)
CN1/C(=C\C(=O)c2oc3ccccc3c2N)C(C)(C)c2ccccc21	10.9% (inactive)
Cc1cc(C)cc(OCC(=O)Nc2ccc(S(=O)(=O)Nc3ccccn3)cc2)c1	-1.55% (inactive)
Cc1cc(C)n(-c2nnc(C)n2NC(=O)c2cccc(Cl)c2)n1	-0.31% (inactive)
Cc1ccc(/C=N/NC(=O)CN2CCN(Cc3ccccc3)CC2)s1	0.65% (inactive)
Cc1noc(C)c1C(=O)OCC(=O)/C=C1\N(C)c2ccccc2C1(C)C	4.98% (inactive)
CC#CC[N+](C)(C)CCCCCC	43.8% (active)
O=C(O)CCCC(=O)Nc1ccc(Oc2cccc(C(F)(F)F)c2)nc1	-1.72% (inactive)
O=C(Nc1ccc(Cl)cc1)N1CCc2[nH]c3ccccc3c2C1	4.99% (inactive)
CCOC(=O)C1=C(N)N2C(=O)C(C)SC2=C(C(=O)OCC)C1c1cc(OC)c(OC)c(OC)c1 (stereo not drawn)	66% (active)
CN(Cc1ccccc1)C(=O)CCc1ccccc1	1.56% (inactive)
O=C(CNCc1cccs1)Nc1cc(S(=O)(=O)N2CCCC2)ccc1Cl	-6.85% (inactive)
Cc1cc(NC(=O)Nc2ccc(Cl)cc2)n(-c2ccccc2)n1	0.47% (inactive)
COc1ccc(Nc2cc(=O)oc3ccccc23)cc1	50.9% (active)
Cc1ccc(C(=O)Nc2nc(N)n(-c3ccccc3)n2)cc1	-1.21% (inactive)
COc1ccccc1N1CC(C(=O)Nc2ccc(S(=O)(=O)N3CCOCC3)cc2)CC1=O (stereo not drawn)	2.78% (inactive)
Cc1ccc2nc(Nc3ccccc3O)nc(-c3ccccc3)c2c1	2.87% (inactive)
Fc1ccc2[nH]c3c(N4CCSCC4)ncnc3c2c1	2.75% (inactive)
COc1ccc(CS(=O)/C(Cl)=C(/Cl)C(=O)Nc2ccc(OC)nc2)cc1 (stereo not drawn)	104% (active)
O=C(COC(=O)CNC(=O)c1ccccc1F)NCC(F)(F)F	0.89% (inactive)
COc1cccc(Cn2cnc3c([N+](=O)[O-])c(C)c(C)cc32)c1	9.27% (inactive)
O=C1NC(c2ccc(-c3ccccc3[N+](=O)[O-])o2)C(C(=O)c2ccc(Cl)cc2)C(O)(C(F)(F)F)N1 (stereo not drawn)	6.99% (inactive)
COn1c(=O)c(=O)n(OC)c2ccccc21	3.35% (inactive)
O=C(NNC(=O)c1cnccc1C(F)(F)F)c1ccc(Cl)cc1	-1.83% (inactive)

SMILES	inhibition
COc1ccc2[nH]c(C(=O)Nc3ccccc3Cl)cc2c1	-2.76% (inactive)
COc1ccc(C2CC(=O)Nc3cc(C)c(C)cc32)c(OC)c1OC (stereo not drawn)	3.54% (inactive)
COc1cc(/C=N\Nc2ccc([N+](=O)[O-])cn2)ccc1OCC(=O)O	10.2% (inactive)
O=C(NCC1CCCCC1)c1cc(S(=O)(=O)N2CCCCC2)ccc1N1CCOCC1	8.85% (inactive)
COC(=O)COc1cccc2c(=O)n(CC(=O)NCCc3ccc(OC)c(OC)c3)ccc12	-0.48% (inactive)
O=C(Nc1ccc2c(c1)OCCO2)c1cnccn1	4.31% (inactive)
COc1ccccc1NC1=NC(c2ccc(Cl)cc2)N=C(N)N1 (stereo not drawn)	81.1% (active)
Cc1c(C(=O)Nc2cccc(Cl)c2)cn2c(nc3ccccc32)c1C#N	2.67% (inactive)
C[C@@H]1C[C@@H]2O[C@H]2/C=C\C=C\C(=O)Cc2c(Cl)c(O)cc(O)c2C(=O)O1	104% (active)
COc1ccc(C(=O)C[n+]2ccc(N)c(C)c2C)cc1	74.6% (active)
Cc1ccc(-c2cc(=O)c3ccc(Cl)cc3[nH]2)cc1	-0.93% (inactive)
CN1CCN(C(=O)CCc2nc(-c3ccc(Cl)cc3)no2)CC1	5.12% (inactive)
CC(NC(=O)c1cccc2ccccc12)c1ccc2c(c1)CCCC2 (stereo not drawn)	46.5% (active)
CCOc1cccc(-c2nnc3sc(COc4ccc(OC)cc4)nn23)c1	3.78% (inactive)
O=C(COC(=O)CCCNC(=O)c1ccc(Cl)cc1)Nc1cc(Cl)ccc1Cl	2.29% (inactive)
CN1CCc2nc(SC(C(=O)O)c3ccccc3)c(C#N)c(-c3cccs3)c2C1 (stereo not drawn)	-0.18% (inactive)
O=C(COC(=O)c1cc(=O)[nH]c2ccccc12)Nc1nc(-c2cccc(Br)c2)cs1	3.32% (inactive)
CCCCNC(=O)OCCSCCS(=O)(=O)c1ccc(Cl)cc1	-2.09% (inactive)
CCCC(=O)Nc1nc2ccc(NC(=O)c3cccnc3)cc2s1	6.39% (inactive)
COC(=O)C1=C(NC(=O)C(C)(C)C)CCS1	-0.46% (inactive)
CCN1/C(=C\c2ccc3ccccc3[n+]2CC)Sc2cc(C)ccc21	88.7% (active)
